The values below come from the supplement of paper PMC11001985.

Chain of UniProt O75369 (O75369 whole entry): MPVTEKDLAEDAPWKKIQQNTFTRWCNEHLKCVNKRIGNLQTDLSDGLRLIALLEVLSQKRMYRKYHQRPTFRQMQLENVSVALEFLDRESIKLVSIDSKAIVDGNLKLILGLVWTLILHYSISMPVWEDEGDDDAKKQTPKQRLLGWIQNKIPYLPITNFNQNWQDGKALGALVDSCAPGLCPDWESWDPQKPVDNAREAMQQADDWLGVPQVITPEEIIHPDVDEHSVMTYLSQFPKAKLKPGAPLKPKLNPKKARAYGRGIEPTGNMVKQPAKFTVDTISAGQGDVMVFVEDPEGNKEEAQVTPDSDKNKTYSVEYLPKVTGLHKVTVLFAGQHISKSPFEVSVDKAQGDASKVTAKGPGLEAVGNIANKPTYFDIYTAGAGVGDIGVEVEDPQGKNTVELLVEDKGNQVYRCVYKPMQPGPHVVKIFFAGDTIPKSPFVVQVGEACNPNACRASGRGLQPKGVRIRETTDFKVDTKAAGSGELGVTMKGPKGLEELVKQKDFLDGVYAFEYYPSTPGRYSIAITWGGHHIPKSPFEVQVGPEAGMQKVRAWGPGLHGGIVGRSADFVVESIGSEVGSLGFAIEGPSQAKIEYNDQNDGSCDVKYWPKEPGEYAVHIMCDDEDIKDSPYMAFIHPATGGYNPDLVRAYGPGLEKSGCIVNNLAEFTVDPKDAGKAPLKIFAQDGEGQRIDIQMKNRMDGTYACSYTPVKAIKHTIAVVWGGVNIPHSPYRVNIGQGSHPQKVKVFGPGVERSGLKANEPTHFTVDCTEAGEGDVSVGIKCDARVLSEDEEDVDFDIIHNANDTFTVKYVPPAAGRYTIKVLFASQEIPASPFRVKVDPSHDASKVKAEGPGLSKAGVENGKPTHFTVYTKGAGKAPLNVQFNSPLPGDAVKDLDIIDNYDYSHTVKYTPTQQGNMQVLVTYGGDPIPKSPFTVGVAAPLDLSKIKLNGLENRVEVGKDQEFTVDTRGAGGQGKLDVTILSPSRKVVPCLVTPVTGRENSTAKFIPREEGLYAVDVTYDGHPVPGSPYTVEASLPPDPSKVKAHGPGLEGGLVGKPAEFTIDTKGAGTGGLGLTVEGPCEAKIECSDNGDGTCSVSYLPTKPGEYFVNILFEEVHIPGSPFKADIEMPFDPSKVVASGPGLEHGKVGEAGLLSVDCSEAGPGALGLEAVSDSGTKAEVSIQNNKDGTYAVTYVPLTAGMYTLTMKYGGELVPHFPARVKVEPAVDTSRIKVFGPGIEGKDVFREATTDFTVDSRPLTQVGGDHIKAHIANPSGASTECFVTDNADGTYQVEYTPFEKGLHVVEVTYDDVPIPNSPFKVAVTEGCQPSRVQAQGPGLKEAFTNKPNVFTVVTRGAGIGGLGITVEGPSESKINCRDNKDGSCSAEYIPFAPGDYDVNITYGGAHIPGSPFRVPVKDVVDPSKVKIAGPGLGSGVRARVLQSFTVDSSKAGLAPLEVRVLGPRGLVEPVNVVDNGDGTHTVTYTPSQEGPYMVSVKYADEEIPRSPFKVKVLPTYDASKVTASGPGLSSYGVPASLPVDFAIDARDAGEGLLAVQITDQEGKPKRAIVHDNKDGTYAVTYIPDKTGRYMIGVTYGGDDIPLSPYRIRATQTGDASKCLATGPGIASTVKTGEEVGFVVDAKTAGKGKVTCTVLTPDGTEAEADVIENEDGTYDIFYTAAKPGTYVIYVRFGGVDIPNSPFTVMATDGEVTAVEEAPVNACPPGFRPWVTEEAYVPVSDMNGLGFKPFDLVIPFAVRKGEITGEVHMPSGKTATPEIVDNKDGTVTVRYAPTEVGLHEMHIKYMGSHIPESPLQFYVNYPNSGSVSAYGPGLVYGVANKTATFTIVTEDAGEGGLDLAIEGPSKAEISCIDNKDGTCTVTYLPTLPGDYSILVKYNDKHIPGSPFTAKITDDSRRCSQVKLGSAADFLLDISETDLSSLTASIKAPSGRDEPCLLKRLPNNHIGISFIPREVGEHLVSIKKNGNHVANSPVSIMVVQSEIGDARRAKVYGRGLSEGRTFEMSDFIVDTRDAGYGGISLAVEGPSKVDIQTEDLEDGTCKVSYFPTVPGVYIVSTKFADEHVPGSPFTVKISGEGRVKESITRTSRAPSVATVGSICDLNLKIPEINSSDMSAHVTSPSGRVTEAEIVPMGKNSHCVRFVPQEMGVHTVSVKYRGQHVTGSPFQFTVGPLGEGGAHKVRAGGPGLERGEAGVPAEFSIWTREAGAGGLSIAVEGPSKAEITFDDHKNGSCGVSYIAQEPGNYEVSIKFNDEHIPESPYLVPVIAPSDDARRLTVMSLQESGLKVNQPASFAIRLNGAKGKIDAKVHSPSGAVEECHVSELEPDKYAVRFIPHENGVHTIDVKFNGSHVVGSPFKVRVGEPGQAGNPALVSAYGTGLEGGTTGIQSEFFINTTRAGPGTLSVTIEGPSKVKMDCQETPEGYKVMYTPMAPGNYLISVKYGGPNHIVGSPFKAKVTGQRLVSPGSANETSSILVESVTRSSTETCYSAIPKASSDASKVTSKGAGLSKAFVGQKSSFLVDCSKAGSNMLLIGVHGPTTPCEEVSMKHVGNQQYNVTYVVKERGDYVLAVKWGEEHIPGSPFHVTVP
Chain of UniProt P34897 (P34897 whole entry): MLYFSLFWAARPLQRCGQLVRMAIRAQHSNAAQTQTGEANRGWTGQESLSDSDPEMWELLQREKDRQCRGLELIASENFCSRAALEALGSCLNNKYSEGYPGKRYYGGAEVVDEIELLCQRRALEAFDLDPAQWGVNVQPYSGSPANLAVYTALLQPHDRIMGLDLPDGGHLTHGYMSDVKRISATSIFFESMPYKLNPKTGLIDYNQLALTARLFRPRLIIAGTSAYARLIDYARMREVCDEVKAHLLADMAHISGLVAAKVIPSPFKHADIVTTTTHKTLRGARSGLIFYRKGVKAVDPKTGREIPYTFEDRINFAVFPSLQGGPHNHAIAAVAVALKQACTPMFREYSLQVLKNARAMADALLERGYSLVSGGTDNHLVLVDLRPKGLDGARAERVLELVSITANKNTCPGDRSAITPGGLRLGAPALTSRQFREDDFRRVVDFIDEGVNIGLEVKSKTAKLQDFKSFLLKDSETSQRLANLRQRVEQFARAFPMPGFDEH
Chain of UniProt Q9Y6N7 (Q9Y6N7 whole entry): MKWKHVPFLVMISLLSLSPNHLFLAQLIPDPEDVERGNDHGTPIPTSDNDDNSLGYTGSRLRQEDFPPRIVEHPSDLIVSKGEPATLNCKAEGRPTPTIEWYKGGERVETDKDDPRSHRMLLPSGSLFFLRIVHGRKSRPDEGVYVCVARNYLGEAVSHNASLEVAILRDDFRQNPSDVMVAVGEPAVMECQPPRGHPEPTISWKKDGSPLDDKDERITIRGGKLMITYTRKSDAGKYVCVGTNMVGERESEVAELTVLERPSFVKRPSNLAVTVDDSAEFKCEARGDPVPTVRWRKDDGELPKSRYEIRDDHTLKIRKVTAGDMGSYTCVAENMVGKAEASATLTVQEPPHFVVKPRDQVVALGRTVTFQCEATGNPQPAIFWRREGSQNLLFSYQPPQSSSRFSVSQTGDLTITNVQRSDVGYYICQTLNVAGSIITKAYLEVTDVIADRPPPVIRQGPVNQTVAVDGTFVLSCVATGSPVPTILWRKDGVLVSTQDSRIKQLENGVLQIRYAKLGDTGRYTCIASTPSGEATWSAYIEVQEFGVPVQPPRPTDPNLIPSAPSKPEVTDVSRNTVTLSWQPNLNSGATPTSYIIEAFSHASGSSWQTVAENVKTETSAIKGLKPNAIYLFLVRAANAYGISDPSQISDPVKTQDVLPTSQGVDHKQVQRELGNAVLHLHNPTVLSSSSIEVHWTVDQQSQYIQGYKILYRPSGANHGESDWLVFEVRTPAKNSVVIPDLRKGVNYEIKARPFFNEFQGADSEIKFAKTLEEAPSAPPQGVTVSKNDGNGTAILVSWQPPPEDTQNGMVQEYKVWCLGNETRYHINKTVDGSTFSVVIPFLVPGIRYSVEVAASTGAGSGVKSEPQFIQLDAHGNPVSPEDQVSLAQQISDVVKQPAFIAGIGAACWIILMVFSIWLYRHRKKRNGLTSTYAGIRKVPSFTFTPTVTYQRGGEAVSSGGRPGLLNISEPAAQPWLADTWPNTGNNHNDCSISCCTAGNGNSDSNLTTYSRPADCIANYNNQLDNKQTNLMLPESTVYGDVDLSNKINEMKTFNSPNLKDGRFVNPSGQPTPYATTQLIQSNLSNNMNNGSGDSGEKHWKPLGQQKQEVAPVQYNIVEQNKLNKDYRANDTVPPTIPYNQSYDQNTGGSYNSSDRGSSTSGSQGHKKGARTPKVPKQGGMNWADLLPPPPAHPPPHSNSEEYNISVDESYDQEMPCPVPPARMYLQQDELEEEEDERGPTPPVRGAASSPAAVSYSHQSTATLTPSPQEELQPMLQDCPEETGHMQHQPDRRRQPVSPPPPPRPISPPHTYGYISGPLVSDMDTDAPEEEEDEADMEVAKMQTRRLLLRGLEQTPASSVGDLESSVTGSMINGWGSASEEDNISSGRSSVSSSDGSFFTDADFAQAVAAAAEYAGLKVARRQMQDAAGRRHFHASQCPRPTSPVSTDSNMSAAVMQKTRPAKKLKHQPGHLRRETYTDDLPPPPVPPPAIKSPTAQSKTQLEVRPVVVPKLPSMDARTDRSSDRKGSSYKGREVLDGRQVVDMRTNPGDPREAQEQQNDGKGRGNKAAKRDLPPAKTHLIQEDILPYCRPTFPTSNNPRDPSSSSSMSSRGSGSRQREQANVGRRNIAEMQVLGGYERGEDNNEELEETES
Chain of UniProt P51153 (P51153 whole entry): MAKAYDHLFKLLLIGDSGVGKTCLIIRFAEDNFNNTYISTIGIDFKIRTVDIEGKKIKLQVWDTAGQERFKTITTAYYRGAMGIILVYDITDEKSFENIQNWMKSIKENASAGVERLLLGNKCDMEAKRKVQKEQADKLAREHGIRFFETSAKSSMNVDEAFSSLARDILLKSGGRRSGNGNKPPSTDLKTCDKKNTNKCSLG
Chain of UniProt P60903 (P60903 whole entry): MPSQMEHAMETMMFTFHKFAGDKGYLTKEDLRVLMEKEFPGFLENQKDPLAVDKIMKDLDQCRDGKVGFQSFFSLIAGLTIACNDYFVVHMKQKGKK

Compound in this experiment: C#CCNC(=O)CCSSCCC(=O)NCCc1ccc(C=O)c(C=O)c1
In words: lysine labeling ratio R10:1 (500 µM / 50 µM probe), SILAC-ABPP in living cells; higher = lower intrinsic lysine reactivity toward the probe, active = 2 or less. The settings on record: HeLa; probe concentrations 500 vs 50 µM. The procedure, abridged:
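Forward and reverse SILAC label swaps were used with living light and heavy HeLa cells in PBS at room temperature, which were given an alkyne-tagged, disulfide-linked lysine probe at 50 µM or 500 µM. R is the per-lysine filtered median high-probe/low-probe MS1 peptide ratio, with the median then taken across both swap directions. Values are limited to 20.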
Turning to “DISP1 (lysine site: K369) (UniProt Q96F81)”, the “lysine labeling ratio R10:1” value is 1.37 (active).

On to “GALNT7 (lysine site: K624) (UniProt Q86SF2)”, for which the “lysine labeling ratio R10:1” value was 1.81 (active).

Turning to “FGB (lysine site: K422) (UniProt P02675)”, the “lysine labeling ratio R10:1” value was 2.18 (inactive).

Turning to “DARS (lysine site: K40) (UniProt P14868)”, the “lysine labeling ratio R10:1” value is 2.54 (inactive).

Regarding “TFRC (lysine site: K161) (UniProt P02786)”, the “lysine labeling ratio R10:1” value is 6.73 (inactive).

With “ROBO1 (lysine site: K503) (UniProt Q9Y6N7)”, the “lysine labeling ratio R10:1” value is 7.35 (inactive).

“MICA (lysine site: K94) (UniProt Q29983)”: the “lysine labeling ratio R10:1” value is 2.63 (inactive).

For the target “FLNB (lysine site: K987) (UniProt O75369)”, the “lysine labeling ratio R10:1” value is 5.99 (inactive).

Take “LAMC1 (lysine site: K1566) (UniProt P11047)”: the “lysine labeling ratio R10:1” value was 0.555 (active).

As to “CCT5 (lysine site: K392) (UniProt P48643)”, the “lysine labeling ratio R10:1” value was 2.73 (inactive).

As to UniProt O95084 (lysine site: K185), the “lysine labeling ratio R10:1” value was 2.74 (inactive).

“S100A10 (lysine site: K57) (UniProt P60903)”: the “lysine labeling ratio R10:1” value was 2.66 (inactive).

Consider UniProt P62913 (lysine site: K67), for which the “lysine labeling ratio R10:1” value was 3.62 (inactive).

As for UniProt Q16629 (lysine site: K24), the “lysine labeling ratio R10:1” value was 3 (inactive).

On to “SPTAN1 (lysine site: K825) (UniProt Q13813)”, for which the “lysine labeling ratio R10:1” value was 4.08 (inactive).

As for “SLC3A2 (lysine site: K257) (UniProt P08195)”, the “lysine labeling ratio R10:1” value was 1.64 (active).

As to “SHMT2 (lysine site: K103) (UniProt P34897)”, the “lysine labeling ratio R10:1” value was 4.3 (inactive).

For “CCT8 (lysine site: K20) (UniProt P50990)”, the “lysine labeling ratio R10:1” value was 2.11 (inactive).

For “PPIC (lysine site: K49) (UniProt P45877)”, the “lysine labeling ratio R10:1” value is 1.58 (active).

As to “ATP1B1 (lysine site: K277) (UniProt P05026)”, the “lysine labeling ratio R10:1” value is 17.2 (inactive).

On to “ITGAV (lysine site: K535) (UniProt P06756)”, for which the “lysine labeling ratio R10:1” value was 1.58 (active).

For the target “RPL5 (lysine site: K242) (UniProt P46777)”, the “lysine labeling ratio R10:1” value is 5.69 (inactive).

As to UniProt P14618 (lysine site: K66), the “lysine labeling ratio R10:1” value is 1.62 (active).

As to “KTN1 (lysine site: K559) (UniProt Q86UP2)”, the “lysine labeling ratio R10:1” value is 1.4 (active).

With “ITGA6 (lysine site: K127) (UniProt P23229)”, the “lysine labeling ratio R10:1” value was 1.74 (active).

With “SHMT2 (lysine site: K302) (UniProt P34897)”, the “lysine labeling ratio R10:1” value is 2.59 (inactive).

For “FLNB (lysine site: K1005) (UniProt O75369)”, the “lysine labeling ratio R10:1” value is 4.49 (inactive).

As for “CD55 (lysine site: K161) (UniProt P08174)”, the “lysine labeling ratio R10:1” value was 0.828 (active).

With “CELSR2 (lysine site: K2176) (UniProt Q9HCU4)”, the “lysine labeling ratio R10:1” value was 4.05 (inactive).

For “HSPA9 (lysine site: K625) (UniProt P38646)”, the “lysine labeling ratio R10:1” value is 3.75 (inactive).

As for UniProt O60245 (lysine site: K810), the “lysine labeling ratio R10:1” value is 0.802 (active).

As for “RPS3A (lysine site: K167) (UniProt P61247)”, the “lysine labeling ratio R10:1” value was 1.82 (active).

With “RAB13 (lysine site: K172) (UniProt P51153)”, the “lysine labeling ratio R10:1” value was 4.07 (inactive).

In the case of “PCBP2 (lysine site: K322) (UniProt Q15366)”, the “lysine labeling ratio R10:1” value was 4.37 (inactive).

For the target UniProt P05187 (lysine site: K84), the “lysine labeling ratio R10:1” value is 1.24 (active).

With “IGF1R (lysine site: K469) (UniProt P08069)”, the “lysine labeling ratio R10:1” value was 3.98 (inactive).

Turning to “DSTN (lysine site: K92) (UniProt P60981)”, the “lysine labeling ratio R10:1” value is 2.43 (inactive).

UniProt P08727 (lysine site: K216): the “lysine labeling ratio R10:1” value is 7.74 (inactive).

As for “SERPINH1 (lysine site: K94) (UniProt P50454)”, the “lysine labeling ratio R10:1” value was 3.29 (inactive).

For UniProt P05787 (lysine site: K465), the “lysine labeling ratio R10:1” value was 5.11 (inactive).
